Laboratory results reported in PubChem BioAssay.
Results with a measured potency or affinity are listed apart. Records with an inconclusive call do not appear. Calls of active or inactive are those of the source. Unless noted, the rule behind the calls is not given here.

Experiments:
[1] = RMG-1 ovarian cancer cell viability loss – cherry-pick, dose response (AID 687029;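 active = signal drop whose fitted half-maximal concentration is at most twice the top valid dose, in every test run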;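 note: cells exposed to compound for 96 hours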); details: RMG-1 viability, CellTiterGlo ATP luminescence, 96 h; series mostly up to 35 µM
[2] = IOSE-T80 viability loss, PAX8-independent line – cell-based, cherry-pick, selectivity assay for PAX8 inhibitor project, dose response (AID 687032;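 active = fitted half-maximal concentration for viability loss no higher than twice the top valid dose, in every repeat run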;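 note: cells exposed to compound for 96 h before reading; 0% = neutral control wells and -100% = 2 µM mitoxantrone kill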); details: CellTiterGlo ATP luminescence, 96 h; series mostly up to 35 µM
[3] = CMV-driven luciferase expression suppression in HEK293 – cell-based, luminescence, dry powder, counter-screen for Pax8 inhibitor project, dose response (AID 743020;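 active = signal-lowering compounds whose fitted half-maximal concentration is at or below twice the top tested dose in every run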;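 note: HEK293 cells stably expressing the CMV luciferase reporter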); details: HEK293 CMV-luciferase reporter, SteadyGlo luminescence, 24 h; series mostly up to 35 µM
[4] = general cell-killing toxicity readout – plate reader, dry powder samples, cytotoxicity control for PAX8 inhibitor project, dose response (AID 743021); details: cell line, non-specific cytotoxicity counter-screen; series mostly up to 35 µM
[5] = IGROV1 cell killing – plate reader, dry powder samples, PAX8 inhibitor project, dose response (AID 743043); details: IGROV1 ovarian cancer cell cytotoxicity; series mostly up to 35 µM;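 note: more negative means fewer viable cells or more cytotoxicity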
[6] = OVCAR-3 cell viability loss – plate reader, dry powder samples, PAX8 inhibitor project, dose response (AID 743044); details: NIH:OVCAR-3 ovarian cancer cell viability; max activity: at 35 µM, active compounds read low unless noted; series mostly up to 50 µM
[7] = toxicity toward immortalized ovarian surface epithelium – cell-based, plate reader, dry powder samples, cytotoxicity control for PAX8 inhibitor project, dose response (AID 743045); details: IOSE-T80 ovarian epithelial cells; series mostly up to 35 µM;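 note: 0% = neutral control median and -100% = positive control median; more negative values mean more cell killing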
[8] = A2780 cell killing – plate reader, dry powder samples, cytotoxicity control, dose response (AID 743046); details: A2780 ovarian cancer cytotoxicity; series mostly up to 35 µM;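 note: 0% = neutral control wells and -100% = cytotoxic reference compound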

Measured: max activity

Cc1cc(Sc2nnc(N)s2)c2ccccc2n1
inactive: [1] | [2] | [3] | [4]

CCc1ccc2[nH]c3nc(N/N=C/c4ccc(O)cc4O)nnc3c2c1
inactive: [1] | [2] | [3] | [4]

NC(=O)[C@H]1CC2(CC(c3cccc(NC(=O)COc4ccc(Cl)cc4)c3)=NO2)CN1C(=O)C(c1ccccc1)c1ccccc1 (some centres undefined)
inactive: [1] | [2] | [3] | [4]

CCN(CC(=O)Nc1c(F)cccc1F)C(=O)c1cc(S(=O)(=O)N(CC)CC)ccc1N1CCCCC1
inactive: [1] | [2] | [3] | [4]

O=C(Nc1ccc(Cl)cc1)Nc1ccc(N2CCCC2)c(S(=O)(=O)Nc2ccccc2Cl)c1
inactive: [1] | [2] | [3] | [4]

O=C(OCC(=O)N1CCN(C(=O)c2ccco2)CC1)c1cccc(S(=O)(=O)N2CCc3ccccc32)c1
inactive: [1] | [2] | [3] | [4]

O=C(N/N=C/c1ccc(O)cc1)c1[nH]c2ccc(Br)cc2c1-c1ccccc1
inactive: [1] | [2] | [3] | [4]

Cc1ccc2c(c1C)-c1c(ccc(C)c1C)C(=O)C2=O
inactive: [1] | [2] | [3] | [4]

Cc1ccc(S(=O)(=O)c2nc(S(=O)(=O)c3ccccc3)sc2N2CCN(C)CC2)cc1
inactive: [1] | [2] | [3] | [4]

CC1=C(C(=O)OC2CCCCC2)C(c2cccnc2)n2ncnc2N1 (centres undefined)
inactive: [1] | [2] | [3] | [4]

O=C(Nc1ccc(S(=O)(=O)NC2=NCCCCC2)cc1)c1ccc([N+](=O)[O-])s1
inactive: [1] | [2] | [3] | [4]

C=CCC[C@H](Cc1ccc(F)cc1)C(=O)OC[C@H](Cc1c[nH]c2ccccc12)NC(=O)[C@H](CC=C)CC(=O)N(CCO)Cc1ccccc1
inactive: [1] | [2] | [3] | [4]

O=C1c2c(O)ccc(O)c2C(=O)c2c(NCCNCCO)ccc(NCCNCCO)c21
inactive: [1] | [2] | [3] | [4]

C[C@H]1CCCCO[C@@H](CN(C)Cc2ccc(C(F)(F)F)cc2)[C@@H](C)CN([C@@H](C)CO)C(=O)c2cc(NS(=O)(=O)c3ccc(Cl)cc3)ccc2O1
inactive: [1] | [2] | [3] | [4]

O=C(N/N=C/c1ccsc1)c1cc(-c2cccs2)nc2ccccc12
inactive: [1] | [2] | [3] | [4]

CCCCn1cnc2c(c(-c3ccccc3)c(-c3ccccc3)n2Cc2ccco2)c1=N
inactive: [1] | [2] | [3] | [4]

CN(C)CCOc1ccc2c(c1)C(=O)C(=Cc1ncc([N+](=O)[O-])n1C)C2
inactive: [1] | [2] | [3] | [4]

CCCCn1nc(C(=O)Nc2cc(C(F)(F)F)ccc2N2CCOCC2)ccc1=O
inactive: [1] | [2] | [3] | [4]

Cc1cccc(NC(=O)CC23CC4CC(C2)CC(n2nnc(C)n2)(C4)C3)c1
inactive: [1] | [2] | [3] | [4]

COC(=O)[C@@]12C[C@@H](CC(=O)N3CCN(C(=O)c4ccco4)CC3)C(=O)N(Cc3ccco3)C1=CCC(C)(C)C2
inactive: [1] | [2] | [3] | [4]

C=CC[C@H](CC(=O)N(CCO)Cc1ccccc1)C(=O)N[C@@H](COC(=O)[C@H](CC=C)CC(=O)OC(C)(C)C)Cc1c[nH]c2ccccc12
inactive: [1] | [2] | [3] | [4]

COc1cc(Cl)c(NC2=CC(=O)C(=O)c3ccccc32)c(OC)c1
inactive: [1] | [2] | [3] | [4]

COc1ccccc1N1CCN(Cc2cc(Br)c(O)c3ncccc23)CC1
inactive: [1] | [2] | [3] | [4]

Cc1cccc(NCc2ccc(O)c3ncccc23)c1C
inactive: [1] | [2] | [3] | [4]

FC(F)(F)c1nnc2c(Sc3ccccc3)nc3ccc(Cl)cc3n12
inactive: [1] | [2] | [3] | [4]

Cc1ccc(S(=O)(=O)CCC(=O)c2ccc(O)cc2O)cc1
inactive: [1] | [2] | [3] | [4]

Cc1ccc(S(=O)(=O)N2CCCCC2)cc1NC(=O)Cc1c[nH]c2ccccc12
inactive: [1] | [2] | [3] | [4]

O=C(NC1CCCCC1)C(c1cccs1)N(C(=O)Cc1c[nH]c2ccccc12)c1ccc(F)cc1 (centres undefined)
inactive: [1] | [2] | [3] | [4]

O=C(Nc1ccc(F)cc1)c1nc(S(=O)(=O)Cc2ccccc2)ncc1Cl
inactive: [1] | [2] | [3] | [4]

COc1ccc(Br)cc1/C=C/C(=O)c1ccc(NC(C)=O)cc1
inactive: [1] | [2] | [3] | [4]

CCOC(=O)Nc1ccc2c(c1)N(C(=O)CCCl)c1ccccc1[S@]2=O
inactive: [1] | [2] | [3] | [4]

C[C@H]1CN([C@@H](C)CO)C(=O)Cc2cc(NC(=O)Nc3ccc4c(c3)OCO4)ccc2O[C@@H]1CN(C)CC1CCCCC1
inactive: [1] | [2] | [3] | [4] | [5] | [6] -10.1% | [7]

COc1ccc(NC(=O)Nc2ccc3c(c2)C(=O)N([C@@H](C)CO)C[C@@H](C)[C@@H](CN(C)Cc2ccc(Cl)c(Cl)c2)OCCCC[C@@H](C)O3)cc1
inactive: [1] | [2] | [3] | [4] | [5] | [6] -14.2% | [7] | [8]

O=C(C[C@@H]1C[C@@H]2c3cc(NS(=O)(=O)c4ccc(F)cc4)ccc3O[C@@H]2[C@@H](CO)O1)NCc1ccc(-c2ccccc2)cc1
inactive: [1] | [2] | [3] | [4] | [5] | [6] -23.3% [at 16 µM, active compounds read low] | [7]

COc1cccc(S(=O)(=O)N(C)C[C@H]2OCc3ccccc3-c3c(n(C)c4ccccc34)C(=O)N([C@H](C)CO)C[C@H]2C)c1
inactive: [1] | [2] | [3] | [4] | [5] | [6] 28.2% [at 2.1 µM, active compounds read low] | [7]

COc1ccc2c3c(n(C)c2c1)[C@H](CO)N(C(=O)Nc1ccc(F)cc1)CC31CCN(S(=O)(=O)c2cccc(C)c2)CC1
inactive: [1] | [2] | [3] | [4] | [5] | [6] -14.5% | [7]

COc1cccc(/C=C2\SC(=S)N(CCC(=O)NCCc3ccc(O)cc3)C2=O)c1
inactive: [1] | [2] | [3] | [4]

C[C@H](CO)N1C[C@H](C)[C@H](CN(C)Cc2ccc(C(F)(F)F)cc2)Oc2ccc(NS(=O)(=O)c3ccc(F)cc3)cc2CC1=O
inactive: [1] | [2] | [3] | [4] | [5] | [6] 12.3% [at 16 µM, active compounds read low] | [7] | [8]

Cc1ccc(S(=O)(=O)Nc2ccc3c(c2)C(=O)N([C@@H](C)CO)C[C@H](C)[C@H](CN(C)Cc2ccc(C(F)(F)F)cc2)OCCCC[C@@H](C)O3)cc1
inactive: [1] | [2] | [3] | [4] | [5] | [6] 9.21% | [7] | [8]

C[C@@H](NC(=O)c1nc[nH]c1C(=O)N[C@@H](Cc1ccccc1)C(=O)OC(C)(C)C)c1ccccc1
inactive: [1] | [2] | [3] | [4]

Cc1ccccc1-c1ccc2c(c1)O[C@H](CN(C)C(=O)Nc1ccc(C(F)(F)F)cc1)[C@H](C)CN([C@H](C)CO)S2(=O)=O
inactive: [1] | [2] | [3] | [4] | [5] | [6] -27.3% | [7]

C[C@H](CO)N1C[C@H](C)[C@@H](CN(C)Cc2ccc(Cl)c(Cl)c2)OCCCC[C@H](C)Oc2ccc(NS(=O)(=O)c3ccc(Cl)cc3)cc2C1=O
inactive: [1] | [2] | [3] | [4] | [5] | [6] -25.3% | [7]

C[C@@H]1CN([C@H](C)CO)C(=O)c2cc(NC(=O)Nc3ccc(F)cc3)ccc2O[C@@H](C)CCCCO[C@H]1CN(C)S(=O)(=O)c1ccc(Cl)cc1
inactive: [1] | [2] | [3] | [4] | [5] | [6] -22.1% [at 16 µM, active compounds read low] | [7]

Cc1ccc(S(=O)(=O)Nc2ccc3c(c2)C(=O)N([C@H](C)CO)C[C@H](C)[C@@H](CN(C)S(=O)(=O)c2ccc(C)cc2)OCCCC[C@H](C)O3)cc1
inactive: [1] | [2] | [3] | [4]

C[C@@H]1CN([C@@H](C)CO)S(=O)(=O)c2ccc(C#C[C@@H](C)O)cc2O[C@@H]1CN(C)Cc1ccc(-c2ccccc2)cc1
inactive: [1] | [2] | [3] | [4] | [5] | [6] -11.9% [at 16 µM, active compounds read low] | [7] | [8]

CN1C(=O)c2cc(NC(=O)c3cccc(Cl)c3)ccc2OC[C@@H]2O[C@H](CC(=O)NC3CCCCC3)CC[C@@H]21
inactive: [1] | [2] | [3] | [4] | [5] | [6] -25.7% | [7]

C[C@@H]1CN([C@@H](C)CO)C(=O)c2cc(NC(=O)Nc3ccc(C(F)(F)F)cc3)ccc2O[C@@H](C)CCCCO[C@@H]1CN(C)Cc1ccc2c(c1)OCO2
inactive: [1] | [2] | [3] | [4] | [5] | [6] -5.57% [at 16 µM, active compounds read low] | [7]

COCCNC(=O)C[C@@H]1C[C@H]2c3cc(NC(=O)Nc4ccc(C(F)(F)F)cc4)ccc3O[C@H]2[C@H](CO)O1
inactive: [1] | [2] | [3] | [4] | [5] | [6] -18.8% | [7] | [8]
